Measured values reported in PubChem BioAssay (NCI).
This is part of a sample that, as a whole, favours compounds with a hit. Of some 79,000 tested, about 15% had one in any assay. Active and inactive are the calls of the source. Rule as the data show it: active = growth inhibition above about 70%; inactive = the rest.

Assays:
[1] = NCI Yeast Anticancer Drug Screen. Data for the rad50 strain (AID 155);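 also: 0% = growth of vehicle-only cultures of the same strain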; conditions: S. cerevisiae rad50 strain growth inhibition, active compounds read high
Summary of the method: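 Genetically altered yeast (DNA repair pathway); compound treatment; growth inhibition vs vehicle ctrl.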

[2] = NCI Yeast Anticancer Drug Screen. Data for the mec2-1 strain (AID 157); conditions: S. cerevisiae mec2-1 strain, active compounds read high
Summary of the method: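 Each compound was tested on mec2-1 yeast, a strain altered in DNA damage repair or cell cycle control. Growth inhibition is reported relative to vehicle.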

[3] = NCI Yeast Anticancer Drug Screen. Data for the sgs1 mgt1 strain (AID 161);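 also: 0% = growth of cultures given vehicle only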; conditions: S. cerevisiae sgs1 mgt1 strain, active compounds read high
Summary of the method: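 Read-out: growth inhibition vs vehicle controls. Cells: mutant yeast strain deficient in DNA damage repair.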

[4] = NCI Yeast Anticancer Drug Screen. Data for the cln2 rad14 strain (AID 165);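 also: 0% = growth equal to vehicle treated cultures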; conditions: S. cerevisiae cln2 rad14 strain, active compounds read high
Summary of the method: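 Test compounds were added to cln2 rad14 yeast cultures; inhibition of growth was then determined by comparison with vehicle treatment.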

[5] = NCI Yeast Anticancer Drug Screen. Data for the bub3 strain (AID 167); conditions: S. cerevisiae bub3 mutant strain, active compounds read high
Summary of the method: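 Yeast carrying a defined mutation is treated with each compound, and growth is compared with that of vehicle-exposed cells to give inhibition.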

[6] = NCI Yeast Anticancer Drug Screen. Data for the mlh1 rad18 strain (AID 175); conditions: S. cerevisiae mlh1 rad18 strain growth inhibition, active compounds read high
Summary of the method: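 Inhibition values reflect reduced growth of mutant yeast versus vehicle-treated controls following compound exposure; the mutations affect DNA damage repair.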

[7] = at 5.0 µM (retest, dose inferred, filed as 0.5)
[8] = at 50.0 µM (retest, dose inferred, filed as 5.0)

Measured: growth inhibition

C/C=C(\C)C(=O)OC1C2C(C)=CC(=O)C(O)C2(C)C2C3(O)OCC24C1OC(=O)C(O)C4C(C)C3O (stereo not given)
active: [1]; at 50.0 µM 84.2% | [2]; at 50.0 µM 72.5% | [3]; at 50.0 µM 71.7% | [4]; at 50.0 µM 78.5% | [5]; at 50.0 µM 75.8%
inactive: [1]; [7] -2% | [1]; [8] 54% | [2]; [7] 15% | [2]; [8] 30% | [3]; [7] 9% | [3]; [8] 42% | [4]; [7] 8% | [4]; [8] 67% | [5]; [7] -13% | [5]; [8] 51% | [6]; [7] -33% | [6]; [8] 66% | [6]; at 50.0 µM 34.5%

CCN(CC)CCCCSc1ccc([N+](=O)[O-])cc1[N+](=O)[O-]
inactive: [1]; [7] 27% | [1]; [8] 45% | [2]; [7] 32% | [2]; [8] 36% | [2]; at 50.0 µM 45.4% | [3]; [7] 32% | [3]; [8] 68% | [4]; [7] 43% | [4]; [8] 43% | [4]; at 50.0 µM 59.3% | [5]; [7] 30% | [5]; [8] 47% | [5]; at 50.0 µM 65.8% | [6]; [7] 23% | [6]; [8] 44%
active: [1]; at 50.0 µM 77.6% | [3]; at 50.0 µM 72.8% | [6]; at 50.0 µM 71.9%

CC12CCC3c4cc(O)ccc4CCC3C1CCC2O (stereo not given)
inactive: [1]; [7] 4% | [1]; [8] 54% | [1]; at 50.0 µM 50.2% | [2]; [7] -4% | [2]; [8] 51% | [2]; at 50.0 µM 26.5% | [3]; [7] 1% | [3]; at 50.0 µM 58.2% | [4]; [7] -6% | [4]; [8] 41% | [4]; at 50.0 µM 24.8% | [5]; [7] -1% | [5]; [8] 54% | [5]; at 50.0 µM 55.4% | [6]; [7] 4% | [6]; [8] 67% | [6]; at 50.0 µM 37%
active: [3]; [8] 81%

C=C1C(=O)OC(C)(C)C1c1ccc(Cl)c(Cl)c1 (stereo not given)
active: [1]; [8] 99% | [1]; at 50.0 µM 99.5% | [2]; [8] 99% | [2]; at 50.0 µM 99.8% | [3]; [8] 99% | [3]; at 50.0 µM 99.8% | [4]; [8] 97% | [4]; at 50.0 µM 99.2% | [5]; [8] 99% | [5]; at 50.0 µM 99.5% | [6]; [8] 98% | [6]; at 50.0 µM 99.7%
inactive: [1]; [7] 25% | [2]; [7] 35% | [3]; [7] 39% | [4]; [7] 18% | [5]; [7] 37% | [6]; [7] 38%

Clc1ccc(CN2CCN(Cc3ccc(Cl)cc3)C2c2ccc(Cl)cc2)cc1
inactive: [1]; [7] 17% | [1]; [8] 66% | [1]; at 50.0 µM 21.9% | [2]; [7] 4% | [2]; [8] 58% | [2]; at 50.0 µM 34.5% | [3]; [7] 40% | [3]; at 50.0 µM 53.5% | [4]; [7] 26% | [4]; [8] 55% | [4]; at 50.0 µM 69.4% | [5]; [7] 33% | [5]; at 50.0 µM 28.1% | [6]; [7] 28% | [6]; at 50.0 µM 27.2%
active: [3]; [8] 92% | [5]; [8] 83% | [6]; [8] 77%

Oc1cc(Br)cc2cc(Cl)cnc12
active: [1]; [7] 99% | [1]; [8] 89% | [1]; at 50.0 µM 84.5% | [2]; [7] 97% | [2]; [8] 87% | [2]; at 50.0 µM 84.5% | [3]; [7] 98% | [3]; [8] 93% | [3]; at 50.0 µM 79.8% | [4]; [7] 98% | [4]; [8] 88% | [4]; at 50.0 µM 80% | [5]; [7] 98% | [5]; [8] 86% | [5]; at 50.0 µM 83.1% | [6]; [7] 98% | [6]; [8] 81% | [6]; at 50.0 µM 75.5%

S=C(Nc1ccccc1)NC1CCCCCCCCC1
inactive: [1]; [7] -2% | [1]; [8] 29% | [2]; [7] -8% | [2]; [8] 42% | [2]; at 50.0 µM 54.9% | [3]; [7] 5% | [3]; [8] 53% | [4]; [7] -59% | [4]; at 50.0 µM 60.7% | [5]; [7] -5% | [5]; [8] 27% | [5]; at 50.0 µM 30.8% | [6]; [7] 0% | [6]; [8] 44%
active: [1]; at 50.0 µM 77% | [3]; at 50.0 µM 90.6% | [4]; [8] 71% | [6]; at 50.0 µM 88.7%

CCCC1=C(c2ccccc2)C(O)(c2ccccc2)C(CCC)C1=O (stereo not given)
inactive: [1]; [7] 0% | [1]; [8] 46% | [2]; [7] 4% | [2]; [8] 47% | [3]; [7] 0% | [3]; [8] 37% | [4]; [7] -9% | [4]; [8] 19% | [5]; [7] -3% | [5]; [8] 69% | [6]; [7] 4% | [6]; [8] 47%
active: [1]; at 50.0 µM 97.8% | [2]; at 50.0 µM 96.4% | [3]; at 50.0 µM 96.2% | [4]; at 50.0 µM 95.3% | [5]; at 50.0 µM 93.3% | [6]; at 50.0 µM 95.8%

CC(=O)Oc1ccc(C)c(C(C)C(Cl)(Cl)Cl)c1 (stereo not given)
active: [6]; at 50.0 µM 81.2%
inactive: [1]; [7] 0% | [1]; [8] 30% | [1]; at 50.0 µM 65% | [2]; [7] -5% | [2]; [8] 50% | [2]; at 50.0 µM 42.8% | [3]; [7] 12% | [3]; [8] 26% | [3]; at 50.0 µM 58.3% | [4]; [7] 8% | [4]; [8] 13% | [4]; at 50.0 µM 52.5% | [5]; [7] -6% | [5]; [8] 4% | [5]; at 50.0 µM 60% | [6]; [7] 0% | [6]; [8] 27%

CC(C)(C)C1=CC(N2CCCCC2)(C(C)(C)C)C=C(C(C)(C)C)C1=O
active: [1]; at 50.0 µM 93.8% | [2]; at 50.0 µM 91.8% | [3]; [8] 77% | [3]; at 50.0 µM 95.3% | [5]; at 50.0 µM 81.2% | [6]; [8] 73% | [6]; at 50.0 µM 94.8%
inactive: [1]; [7] 0% | [1]; [8] 55% | [2]; [7] -2% | [2]; [8] 64% | [3]; [7] 3% | [4]; [7] -3% | [4]; [8] 30% | [4]; at 50.0 µM 65.3% | [5]; [7] -6% | [5]; [8] 35% | [6]; [7] 0%
